This is a sample that favours compounds with a hit; in the whole collection about 2.7% have one here.
IDE cell inh = human IDE inhibitors in live cells, primary screen, fluorescence polarization, HEK cells, FAbetaB substrate; Insulin-degrading enzyme (Homo sapiens), P14735; actives 0.41% (n = 320,000); FAbetaB cleavage; inhibition, % at 5.59 µM;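 active = percent inhibition above the average of all tested compounds plus 3 SD, set per screening campaign, cut at about 16% in these data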;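 note: IDE supplied by intact live HEK cells; FP after avidin binding of uncleaved biotin substrate so inhibition keeps polarization high; 0% = DMSO wells and 100% = 60 µM reference IDE inhibitor Ii1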
ANO1 activ = TMEM16A chloride channel activators or potentiators, primary screen, cell-based, HTS | HEK293 TMEM16A/YFP-H148Q/I152L, iodide quench fluorescence; stronger effect = lower value | Anoctamin-1 (Mus musculus), Q8BHY3 | B-score at 10 µM | actives 0.3% (n = 340,000) | AID 623877, 2012;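 active = fluorescence-ratio B-score plate-corrected deviation score at least 3 library SD below zero, with starting fluorescence score within 5 deviations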;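 note: channel opened by trigger with iodide after compound preincubation; score built on the fluorescence ratio of max minus min over baseline; more negative score means more quench and so TMEM16A activation or potentiation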
CHT inh = inhibitors of human choline transporter CHT; High affinity choline transporter 1 (Homo sapiens), Q9GZV3; CHT-expressing cells, membrane potential dye, choline response; stronger effect = lower value; B-score at 10 µM; actives 0.86% (n = 310,000); AID 488975, 2010;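 active = B-score over 3 SD under the library average, and starting fluorescence ratio not unusually high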;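 note: choline stimulus applied at its EC90 after an EC20 pre-addition; B-score computed on integrated fluorescence ratio after choline addition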
Target sequence (Q9GZV3 whole entry, looked up): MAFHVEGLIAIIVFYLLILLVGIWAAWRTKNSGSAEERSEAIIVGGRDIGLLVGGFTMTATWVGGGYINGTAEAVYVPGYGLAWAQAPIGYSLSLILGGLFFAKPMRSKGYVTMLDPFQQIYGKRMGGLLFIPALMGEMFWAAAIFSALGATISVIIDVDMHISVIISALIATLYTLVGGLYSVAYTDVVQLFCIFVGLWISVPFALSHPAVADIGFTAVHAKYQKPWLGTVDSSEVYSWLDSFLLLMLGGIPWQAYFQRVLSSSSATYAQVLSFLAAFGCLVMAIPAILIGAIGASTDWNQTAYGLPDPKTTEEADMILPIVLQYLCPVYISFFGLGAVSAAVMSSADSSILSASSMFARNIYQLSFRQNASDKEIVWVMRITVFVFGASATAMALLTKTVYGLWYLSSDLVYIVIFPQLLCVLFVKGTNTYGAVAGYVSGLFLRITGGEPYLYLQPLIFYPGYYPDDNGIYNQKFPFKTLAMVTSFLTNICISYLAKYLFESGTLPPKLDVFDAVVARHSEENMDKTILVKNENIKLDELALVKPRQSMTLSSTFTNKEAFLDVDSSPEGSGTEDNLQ
CHT PAM = CHT positive allosteric modulators, primary screen, cell-based, membrane potential dye, choline EC20 | actives 0.49% (n = 310,000) | CHT-expressing cells; stronger effect = higher value; LV-AA mutant CHT in HEK293 cells | B-score at 10 µM | High affinity choline transporter 1 (Homo sapiens), Q9GZV3;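 active = initial fluorescence not abnormally high and integrated response B-score, plate-corrected, over 3 SD above library mean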
IDE cell activ = human IDE activators in live cells, primary screen, fluorescence polarization, HEK cells, FAbeta-B substrate; actives 0.073% (n = 340,000); FAbeta-B cleavage; 0% vehicle, 100% cell-free pure enzyme wells; AID 493087, 2011; activation, % at 5.96 µM; Insulin-degrading enzyme (Homo sapiens), P14735;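 active = activation above the mean of all tested compounds plus 3 SD, set per screening campaign, cut at about 17% in these data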
TMEM16A inh = TMEM16A chloride channel inhibitors, primary screen, cell-based, HTS | HEK293 TMEM16A/YFP iodide influx fluorescence, ionomycin | Anoctamin-1 (Mus musculus), Q8BHY3 | normalized B-score (activity score, 25-100; higher = stronger inhibition) at 10 µM | actives 1.2% (n = 310,000);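 active = ratio plate-corrected score three or more library SD toward inhibition, starting fluorescence score within five deviations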;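 note: score derived from kinetic fluorescence span divided by baseline fluorescence per well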
IDE inh confirm = human IDE inhibitors in live cells, confirmation, fluorescence polarization, HEK cells, FAbetaB substrate; actives 51% (n = 1,200); shares compounds with IDE cell inh; inhibition, % at 5.59 µM; FAbetaB cleavage;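 active = mean inhibition across triplicate wells above the cutoff set by the earlier primary insulin-degrading enzyme screen, cut at about 16% in these data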;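 note: 0% = DMSO wells and 100% = 60 µM reference IDE inhibitor Ii1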
HEK cytotox = cytotoxicity in HEK cells, cytotoxicity control for IDE inhibitor project, cell-based, luminescence; shares compounds with IDE cell inh; HEK293 cytotoxicity, ATP luminescence; inhibition, % at 5.59 µM; actives 28% (n = 1,200); AID 449730, 2010; in the data active = inhibition above about 22%;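 note: 0% = vehicle wells and 100% = reference cytotoxic drug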
An asterisk follows results filed as active; i = inactive; nt = not tested or not shown.

SMILES | IDE cell inh | ANO1 activ | CHT inh | CHT PAM | IDE cell activ | TMEM16A inh | IDE inh confirm | HEK cytotox
CCS(=O)(=O)c1nn2c(N)c(/C=C3/C=CC(=O)C(OC)=C3)c(=O)nc2s1 | 24* | i | i | i | -95 | i | 157* | 13
Cn1c(SCc2nc(-c3ccc(Cl)cc3)no2)nnc1-c1cccs1 | 16* | i | i | i | -13 | i | 8 | 9
CC(C#N)(CCc1ccccn1)CCc1ccccn1 | nt | i | nt | nt | 3 | nt | nt | nt
Nc1ccc2nc3c(=O)n(CCc4ccccc4)c(=O)[nH]c3nc2c1 | 32* | -6.6* | i | i | nt | i | 63* | 14
COc1ccc(S(=O)(=O)N2CCOCC2)cc1C(=O)N1CCCCC1 | 0 | i | i | i | -4 | i | nt | nt
Cc1c(Cl)cccc1NC(=O)N1CCCN(c2nc(-c3ccccc3)ns2)CC1 | 17* | i | i | i | -12 | i | 2 | 51*
CCOC(=O)C1C(=O)C=C(/C=C/c2ccc(N(C)C)cc2)CC1c1ccccc1 (configuration not stated) | 40* | i | i | i | -114 | i | 129* | 24*
CCCCCCNC(=O)N[C@H](C(=O)NCCC[C@H]1CN2C(=NC[C@H]2C)N1CCC(c1ccccc1)c1ccccc1)C(C)O (some centres not stated) | 16* | i | i | i | -17 | i | 5 | 38*
C=CCNC(=O)c1onc(CSc2ccc(F)c(F)c2)c1C(=O)NCC=C | 2 | i | i | i | -10 | i | nt | nt
Cc1ccc(NC(=O)c2sc3nc(C)cc(C)c3c2N)cc1 | 21* | i | i | i | -13 | i | 8 | 13
O=C(N/N=C/c1cccnc1)c1cccc(NC(=O)c2cccc(Br)c2)c1 | 25* | i | i | i | -14 | i | 17* | 8
CC1CC(C)CN(c2oc(-c3ccccc3Cl)nc2C#N)C1 (configuration not stated) | 3 | i | i | i | -2 | i | nt | nt
CCN(CC)C(=O)Cn1c(C)c(/C=C/c2cc[n+](C)cc2)c2ccccc21 | 26* | i | i | i | -13 | i | 24* | 13
CC1CCCCN1C(=O)NC1CC(=O)N(c2ccc3c(c2)OCCO3)C1 (configuration not stated) | -4 | i | i | i | 2 | i | nt | nt
Nc1c(S(=O)(=O)c2ccccc2)c2nc3ccccc3nc2n1CCN1CCOCC1 | -1 | i | i | i | 2 | i | nt | nt
O=C(COC(=O)c1ccccc1F)NC(=O)NC1CCCC1 | 9 | i | nt | nt | 4 | nt | nt | nt
O=C1CC(N2CCN(c3ccc(O)cc3)CC2)C(=O)N1Cc1cccs1 (configuration not stated) | -1 | i | i | i | 3 | i | nt | nt
CCCCCCNC(=O)c1cn(CC)c2cc(N3CCN(C)CC3)c(F)cc2c1=O | 4 | i | i | i | 2 | i | nt | nt
O=C(NCc1ccccn1)c1cc(-c2ccc(Cl)cc2)oc1C(F)(F)F | 16* | i | i | i | nt | i | 0 | 9
CCCC/C=C1/CCC(CN(C)C)C1=O (configuration not stated) | nt | i | nt | nt | 3 | nt | nt | nt
COc1ccc(NC(=O)c2cc3c(Cl)nc4ccccc4c3s2)cc1OC | 19* | i | i | i | -16 | i | 14 | 17
Fc1ccccc1C1c2cccn2CCN1C(=S)Nc1cccc(Br)c1 (configuration not stated) | -3 | i | i | i | 2 | i | nt | nt
CCOC(=O)C1C(=O)NC(SCC(N)=O)=C(C#N)C1c1ccccc1OCC (configuration not stated) | 37* | i | i | i | -34 | i | 31* | 6
COc1ccccc1N(CC1CO1)S(=O)(=O)c1ccc(C)cc1 (configuration not stated) | -3 | i | i | i | -1 | i | nt | nt
Cc1c(C(=O)C(=O)N2CC=C(c3ccccc3)CC2)c2ccccc2n1C | 16* | i | i | i | -2 | i | 2 | 55*
SMILES | IDE cell inh | ANO1 activ | CHT inh | CHT PAM | IDE cell activ | TMEM16A inh | IDE inh confirm | HEK cytotox
COc1cc(/C=N\NC(=O)c2ccc(-c3ccccc3)cc2)cc(Br)c1O | 21* | i | i | i | -10 | i | 12 | 13
CN1Cc2sc(NC(=S)NC(=O)c3ccccc3)c(C#N)c2CC1(C)C | 58* | i | i | i | nt | i | 4 | 15
CC(C)c1c(C(=O)N/N=C/C2CC=CCC2)nnn1-c1nonc1N (configuration not stated) | 2 | i | i | i | 0 | i | nt | nt
CCCN1C(=O)/C(=C/c2c(N3CCNC(=O)C3CC(=O)OCC)nc3c(C)cccn3c2=O)SC1=S (configuration not stated) | 65* | i | i | i | -130 | i | 29* | 32*
CCOc1cc(Br)cc(/C=C2\SC(=Nc3ccccc3)NC2=O)c1O | 22* | i | i | i | -24 | i | 27* | 12
COCCN(C(=S)Nc1cccc(C)c1)C(C)c1cccs1 (configuration not stated) | 1 | i | i | i | 1 | i | nt | nt
CCOC(=O)C1Cc2ccccc2C(=O)O1 (configuration not stated) | -1 | i | i | i | -2 | i | nt | nt
COc1ccccc1NC(=O)c1ccc(NC(=O)COC(=O)C2CC2C)cc1 (configuration not stated) | 19* | i | i | i | -3 | i | 3 | 9
O=C(OCC(O)COC(=O)c1cccnc1)c1cccnc1 | 5 | i | i | i | 0 | i | nt | nt
COc1ccccc1OC(C)c1nnc(SCC(=O)Nc2c(C)n(C)n(-c3ccccc3)c2=O)n1-c1ccccc1 (configuration not stated) | -5 | i | i | i | 6 | i | nt | nt
CC1=CC(C)(C)Nc2ccc(C)cc21 | -4 | i | i | i | 3 | i | nt | nt
CC(=O)NCCc1nc2cc(NC(=O)c3cccc([N+](=O)[O-])c3)ccc2n1C | nt | i | i | i | -1 | i | nt | nt
COC(=O)C=C1CCC2C3CC(F)C4(O)CC(=O)CCC4(C)C3C(=O)CC12C (configuration not stated) | nt | i | nt | nt | -2 | nt | nt | nt
CCN(CC(=O)NCc1ccc(F)cc1)C(=O)/C=C/c1cc(OC)ccc1OC | nt | i | nt | nt | 4 | nt | nt | nt
COc1ccc(-c2cc(-c3ccc(OC)c(OC)c3)n[nH]2)c(O)c1 | 17* | i | i | i | -4 | i | 8 | 14
Cc1cccc(C)c1NC(=O)CCCCCC1NC(=O)NC1C (configuration not stated) | 22* | i | i | i | -42 | i | 1 | 7
CC1(C)Cc2c(sc3c2C(=O)N(c2ccccc2)C2=NCCN23)CS1 | 2 | i | i | i | -2 | i | nt | nt
